These results are taken from PubChem BioAssay (NCATS).

“And” between values parts separate entries of the source, which are not always exact repeats. Equal values may be shown once. Results filed as inconclusive are left out. The source holds several records for some structures; these can differ, active in one and inactive in another. Values without a mark were called inactive. The source made the active and inactive calls. Calls come from the whole dose curve; as a rule, active = well fitted activation curve with a large enough effect; inconclusive = small, poorly fitted or top-dose-only effect; inactive = no such curve, though single readings can be large or run the other way.
Potency is the fitted concentration of half-maximal effect.

Chain of Cellular tumor antigen p53 (Homo sapiens) (P04637 whole entry, looked up): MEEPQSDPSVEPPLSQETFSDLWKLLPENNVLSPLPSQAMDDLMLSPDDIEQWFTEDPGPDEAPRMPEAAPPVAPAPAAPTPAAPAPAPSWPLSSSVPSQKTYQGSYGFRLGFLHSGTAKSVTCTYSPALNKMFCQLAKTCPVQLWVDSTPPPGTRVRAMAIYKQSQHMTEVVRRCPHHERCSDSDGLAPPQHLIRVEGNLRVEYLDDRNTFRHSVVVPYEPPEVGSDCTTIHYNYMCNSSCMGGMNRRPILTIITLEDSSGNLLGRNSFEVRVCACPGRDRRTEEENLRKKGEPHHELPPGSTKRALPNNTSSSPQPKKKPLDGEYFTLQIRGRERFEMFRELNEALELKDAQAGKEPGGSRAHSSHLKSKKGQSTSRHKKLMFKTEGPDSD

This test addresses Cellular tumor antigen p53 (Homo sapiens) (UniProt P04637). In words: Primary qHTS for small molecule compounds that upregulate eGFP-tagged delta133p53alpha (in N-terminal) cells. (AID 2060322).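 For activation: cells pre-induced with doxycycline then dosed without doxycycline; series mostly up to about 56 µM; 0% = DMSO vehicle and 100% = reference activator.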 Note: nearly all actives have a fitted effect of over 75% in size. Conditions: NCI-H358 eGFP-delta133p53alpha fluorescence, 24 h; activation: hits give high values. The text has this:
Assay Development and Screening Technology
National Center for Advancing Translational Sciences (NCATS),
National Institute of Health (NIH), Rockville, Maryland
Cellular senescence (CS) is one of the hallmarks of aging and age-related diseases. Senescent cells are characterized by an irreversible growth arrest, an increase in senescence-associated beta-galactosidase (SA-beta-gal) activity and p16INK4a expression, an activation of the DNA damage response pathways, and the emergence of a senescence-associated secretory phenotype (SASP).
Delta133p53alpha, a human/primate-specific p53 protein isoform, delays or inhibits the induction of CS and SASP in various types of human cells, including progeria-derived fibroblasts, primary normal astrocytes, and CD8+ T lymphocytes. Induction of delta133p53alpha with small molecule compounds may provide therapeutic opportunities for inhibition of senescence/SASP-associated pathologies in progeria syndromes, astrocyte-mediated neuroprotection in neurodegenerative diseases, and possibly prevention and treatment of a wider range of senescence- and aging-associated diseases.
Here we report the development and validation of a cell-based quantitative high throughput screening (qHTS) assay in 1,536-well format. This qHTS assay uses the NCI-H358 cell line with doxycycline-inducible expression of enhanced green fluorescent protein (eGFP)-tagged delta133p53alpha, which allows efficient and highly quantitative measurement of the protein levels.
PROTOCOL TABLE (as described by Inglese J, Shamu CE and Guy RK. 2007)
SEQUENCE No. (e.g., 1, 2, 3, etc.); […] (e.g., Cells, Incubation, Reagent, etc.); VALUE; DESCRIPTION.
1; Cells; 4uL; 800 doxycycline treated cells / well in doxycycline-free media, 1536-well black, clear-bottom low base Aurora microplates.
2; Compounds; 23 nL; Kalypsis pin tool (Wako) equipped with 1536-well pin heads, 5-azacytidine positive control.
3; Incubation; 24 hr; 37C, 5% CO2; 95% relative humidity.
4; Aspiration; 1x; BioTek EL406 washer dispenser (Agilent).
5; Fixing; 3.5% paraformaldehyde, BioTek EL406 washer dispenser (Agilent).
6; Washing; 1x PBS; BioTek EL406 washer dispenser (Agilent).
7; Nuclei staining; 1:1000 dilution of Hoechst 33342 (Thermofisher), BioTek EL406 washer dispenser (Agilent).
8; Incubation; 20 min; in the dark at room temperature.
9; Washing; 2x, 1x PBS (ThermoFisher), BioTek EL406 washer dispenser (Agilent).
10; Reagent; 10 uL; 1x PBS per well, sealed with clear adhesive tape.
NOTES (numbers refer to sequence numbers above).
1. NCI-H358 cells expressing eGFP-tagged delta133p53alpha were grown in T75 culture flasks and treated with doxycycline for 24h, at 10 ng/ml for eGFP-D133p53a cells (N-terminal cell) and 100 ng/ml for D133p53a-eGFP cells (C-terminal cells). Cells were trypsinized, counted using a Counted 3 Automated Cell Counter (Thermo Fisher), and diluted to a concentration of 200,000 cells/ml. A Multidrop Combi Reagent Dispenser (ThermoFisher) was used to dispense 800 cells/well in […] of doxycycline-free media, into 1536-well black/clear bottom low base plates (AuroraMicroplates).
2. After plating cells, 23 nl of compound library, DMSO vehicle control or positive control (5-azacytidine) were transferred by Pin Tool (Wako). The plate map layout was the same for each plate: (column 1) non-doxycycline treated cells + DMSO vehicle control; (column 2) doxycycline treated cells + DMSO vehicle control baseline; (column 3) doxycycline treated cells + positive control 57.5 uM final concentration 5-azacytidine; (column 4) doxycycline treated cells + serial dilution of 5-azacytidine, 16-point 1:2 titration spanning 1.8 nM to […] final concentration; (columns 5-48) doxycycline treated cells + titration of library compounds.
3. Cells were incubated at 37 °C, 5 % CO2, 95% RH with breathable metal lid for 24h.
4-10. […] After two washes, 10 ul of 1X PBS (Thermo Fisher) was dispensed to each well. Clear adhesive plate seals (VWR) were applied and plates stored at 4 °C.
11. […]
(In general: Quantitative high-throughput screening tests each substance at several concentrations.)
Turning to `COc1cccc(N2CCN(C3=Nc4c(F)cccc4[C@H](CC(=O)O)N3c3cc(C(F)(F)F)ccc3OC)CC2)c1`, the activation is -5.73%.

On to `O=C1NC(=O)C(=Cc2ccc3nccnc3c2)S1`, for which the activation is -3.42%.

Take `CC1CCCCN1CCCOC(=O)c1ccc(OC2CCCCC2)cc1` (stereo not given): the activation is -7.53%.

With `CC[C@]12C=CCN3CC[C@@]4(c5cc([C@@]6(C(=O)OC)C[C@H]7C[C@@H](C(C)(F)F)CN(Cc8c6[nH]c6ccccc86)C7)c(OC)cc5N(C)[C@H]4[C@@](O)(C(=O)OC)[C@@H]1OC(C)=O)[C@@H]32`, the Potency is 0.199 µM (active).

For `OC[C@H]1O[C@@H](Oc2cc(O)cc(C=Cc3ccc(O)cc3)c2)[C@H](O)[C@@H](O)[C@H]1O`, the activation was 9.98%.

As to `CN(C)c1nc(N(C)C)nc(N(C)C)n1`, the activation was -31.8% and -1.51% and -37.1%.

Regarding `CC1OC(O[C@@H]2[C@@H](O)[C@H](OC(=O)[C@]34CCC(C)(C)C[C@H]3C3=CCC5[C@@]6(C)CC[C@H](O[C@@H]7O[C@H](C(=O)O)[C@@H](O)[C@H](O[C@@H]8OC[C@@H](O)[C@H](O)[C@H]8O)[C@H]7O[C@@H]7O[C@H](CO)[C@H](O)[C@H](O)[C@H]7O)[C@@](C)(C=O)C6CC[C@@]5(C)[C@]3(C)C[C@H]4O)O[C@H](C)[C@@H]2OC2OC(C)C(OC3OCC(O)C(O)C3O)C(O)C2O)C(O)C(O)C1O` (stereo not given in full), the activation is -3.57%.

For the compound `COc1cc(/C=C/c2cc(O)cc(O[C@@H]3O[C@H](CO)[C@@H](O)[C@H](O)[C@H]3O)c2)ccc1O`, the activation is 7.63%.

On to `C(#Cc1cccc(CN2CCOCC2)c1)CCN1CCCCC1`, for which the activation is -4.3%.

On to `COc1ccccc1N1CCN(CCCCNC(=O)c2ccc(-c3cscn3)cc2)CC1`, for which the activation was 4.3%.

With `N#Cc1c(O)c2c(-c3ccc(-c4ccccc4O)cc3)csc2[nH]c1=O`, the activation was 4.35% and -11.5%.

For `CCCCCCCCCCCCCCCC(=O)O[C@H]1[C@@H](O)[C@@H](O)[C@@H]([C@H](NC(=O)[C@@H]2C[C@@H](CCC)CN2C)[C@H](C)Cl)O[C@@H]1SC`, the activation was 17.9%.

On to `CC1CCN(c2cc(NC(=O)c3ccccc3)ncn2)CC1`, for which the activation was 22.4%.

Regarding `Cn1c(=O)n(-c2ccc(C(C)(C)C#N)cc2)c2c3cc(-c4cnc5ccccc5c4)ccc3ncc21`, the activation is 13% and 27.3%.

Regarding `CCOc1ccn(-c2ccc(F)cc2)c(=O)c1C(=O)Nc1ccc(Oc2ccnc(N)c2Cl)c(F)c1`, the activation was 49.1%.

For `C=C1C(=O)O[C@@H]2[C@H]1CC[C@H](C)C(CCC(=O)O)C2(C)O` (stereo not given in full), the Potency is 23.9 µM (active).

Take `CC(C)=CCC(O)/C(C)=C/CO[C@@H]1O[C@H](CO)[C@@H](O)[C@H](O)[C@H]1O` (stereo not given in full): the activation was -15.2%.

Turning to `Cc1c(CN2CCN(C(=O)C(C)O)CC2)sc2c(N3CCOCC3)nc(-c3cnc(N)nc3)nc12` (stereo not given), the Potency is 12 µM (active).

Consider `CCCCN(CCCC)CC(O)c1cc(Cl)cc2c1-c1ccc(Cl)cc1/C2=C/c1ccc(Cl)cc1` (stereo not given), for which the activation is 22.6% and -82.3%.

Consider `O=C(CCl)Nc1ccc(S(=O)(=O)c2ccc(NC(=O)CCl)cc2)cc1`, for which the activation is 4.47%.

With `Cc1nc(N=Nc2ccc(S(=O)(=O)O)cc2S(=O)(=O)O)c(COP(=O)(O)O)c(C=O)c1O`, the activation was -9.78%.

As for `CCOc1cc(C(=O)Nc2ccc(Cl)c(-c3nc4ccccc4[nH]3)c2)cc(OCC)c1OCC`, the activation was 1.25% and 5.73%.

In the case of `O=C1N(CC2CCCCN2)CCN1c1ccccc1` (stereo not given), the activation was 5.73%.

Consider `CC1CCC23COC(=O)C2=CC(O)CC3C1(C)CCc1ccoc1` (stereo not given), for which the activation is -14.3%.

`CC(=O)N[C@H]1[C@H]([C@H](O)[C@H](O)CO)OC(C(=O)O)=C[C@@H]1N=C(N)N`: the activation was 5.02%.

On to `O=C(O)CCC1CCC(c2cc(F)ccc2F)(S(=O)(=O)c2ccc(Cl)cc2)CC1` (stereo not given), for which the activation is 33.4%.

With `Cc1coc2c1C(=O)C(=O)c1c-2ccc2c(C)cccc12`, the Potency was 13.5 µM (active) and the activation is 9.22%.

Consider `CC(=O)O[C@H]1C[C@H](OC(C)=O)[C@]2(C)[C@H](CC[C@@]34O[C@@H]3C3=C(C)C(=O)O[C@@H]3C[C@H]42)C1(C)C`, for which the activation was 4.46%.

Regarding `Cc1cnc(Nc2ccc(N3CCN(C)CC3)cc2)nc1Nc1cccc(S(=O)(=O)NC(C)(C)C)c1`, the activation was 28.8%.

Take `c1ccc(CNc2nc(NCc3ccccc3)c3ccccc3n2)cc1`: the activation was 44.2%.

As to `CCCCCCCC/C=C\CCCCCCCC(=O)NCc1ccc(O)c(OC)c1`, the activation is -13% and -42.7%.

On to `C=CCc1cc(OC)c(O)c(C(=O)NCCO)c1`, for which the activation was -4.18% and -21%.

`CNc1nc(Nc2ccc(C(=O)N3CCOCC3)cc2OC)ncc1Cl`: the activation was -0.44% and -2.68%.

As to `OCC(O)C(O)C(O)CO` (stereo not given), the activation is 28.5%.

`C=C1C(=O)O[C@@H]2C[C@H](C)[C@@]3(O)C=C(C(C)=O)[C@]4(CC3C[C@H]12)C(=O)O[C@H]1C[C@@H](C)C(CCC(C)=O)=CC[C@H]14` (stereo not given in full): the activation is 4.46%.

Regarding `CC1(C)CN(C(=O)c2ccc(-c3cccc4nc(NC(=O)C5CC5)nn34)cc2)C1`, the activation is 5%.

With `Cc1cc(C)c(CNC(=O)c2cc(-c3ccc(CN4CCOCC4)cc3)cc3c2cnn3C2CCCC2)c(=O)[nH]1`, the Potency is 4.31 µM (active) and the activation was 7.64%.

Turning to `O=C(CCNNC(=O)c1ccncc1)NCc1ccccc1`, the activation is -11.9% and -31.2%.
